Source: PubChem BioAssay
Hits are enriched below; roughly 0.93% of the tested compounds scored in any of these assays.
F508del corr: F508del CFTR correction, initial screen, CFBE line, single point; activity (quench increase), % at 7.58 µM; hit rate 0.36% among 350,000; CFBE cells, YFP halide quenching; stimulated with forskolin plus potentiator P3; % fluorescence drop versus neutral controls; AID 720511, 2013;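 active means mean added fluorescence quench of at least 8% versus neutral control, with both replicates also reaching 8%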;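 further: cells transiently co-express mutant CFTR-F508del with the halide-sensitive YFP; corrector assay measuring rescue of mutant channel to the surface after 24 h compound exposure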
HIF act: HIF pathway transcriptional activators, primary screen, cell-based, U2OS HRE-luciferase, luminescence; AID 1910, 2009; U2OS HRE-luciferase reporter; normalized: DMSO 0%, desferrioxamine 100%; hit rate 0.32% among 300,000; activation, % at 7.5 µM (by protocol);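 active means mean activation of at least 10% of the iron chelator positive control signal, with at least half of replicates also reaching 10%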
697 NFkB inh: inhibitors of PMA/ionomycin-induced NF-kB reporter, 697 cells, primary screen, B-cell NF-kB inhibitor project, cell-based, luminescence, uHTS; 697 B-cell NF-kB luciferase reporter, 16 h; inhibition, % at 4 µM; hit rate 0.33% among 330,000; in the data active means inhibition above about 35%
Jurkat NFkB inh: inhibitors of induced NF-kB luciferase reporter, primary screen, TCR NF-kB activation inhibitor project, cell-based, luminescence, uHTS; Jurkat, PMA/ionomycin-induced NF-kB luciferase reporter; inhibition, % at 4 µM; hit rate 0.53% among 330,000; AID 435003, 2010; in the data active means inhibition above about 50%
697 NFkB conf: PMA/ionomycin-induced NF-kB reporter inhibitors, 697 retest, confirmation, B-cell NF-kB inhibitor project, cell-based, luminescence, single concentration; inhibition, % at 4 µM; 697 B-cell NF-kB luciferase, 16 h; hit rate 35% among 2,000; shares compounds with 697 NFkB inh; AID 449746, 2010; in the data active means inhibition mostly above about 28%, no sharp cut-off; inactive means mostly below about 22%
Each line names hits and unclear results; the compound was inactive in the other large screens (follow-up assays come after a bar, where shown).

COc1cc2c(cc1NC(=O)CCC(=O)O)oc1ccccc12	none
O=C(Nc1ccc(/C=C/c2nc3ccccc3o2)cc1)c1cccc(C(F)(F)F)c1	none (no result: F508del corr) | 697 NFkB conf inactive
COc1cc(/C=N/NC(=O)c2sc3nc(C)cc(C)c3c2N)ccc1O	697 NFkB inh 43 | 697 NFkB conf inactive
CN(C)c1ccc2c(c1)[C@@H]1C[C@H](CC(=O)NCc3cccc(F)c3)O[C@H](CO)[C@@H]1O2	none (no result: HIF act, 697 NFkB inh, Jurkat NFkB inh)
COc1cccc(NC(=O)N2CCC(C(=O)Nc3ccc(C)cc3C)CC2)c1	697 NFkB inh 35 (no result: F508del corr) | 697 NFkB conf inactive
CC(C)C(c1nnnn1Cc1ccccc1)N(Cc1ccco1)Cc1cccs1 (stereo not drawn)	697 NFkB inh 35 (no result: F508del corr) | 697 NFkB conf 28
CNS(=O)(=O)c1cccc(C(=O)OCC(=O)N2c3ccccc3CC2C)c1 (stereo not drawn)	697 NFkB inh 36.3 (no result: F508del corr) | 697 NFkB conf inactive
NC(=O)[C@@H]1[C@H]2C(=O)O[C@H](c3ccccc3)[C@H](c3ccccc3)N2[C@H](c2ccc(O)cc2)[C@@]12C(=O)Nc1ccc(C#CC3(O)CCCCCC3)cc12	none (no result: HIF act, 697 NFkB inh, Jurkat NFkB inh)
c1ccc(-c2noc(-c3ccc4ccccc4c3)n2)cc1	none (no result: F508del corr) | 697 NFkB conf inactive
O=C(Nc1ccccc1)c1cc2ccccc2o1	none (no result: F508del corr)
Cc1ccc(S(=O)(=O)c2cc3c(=O)n4ccccc4nc3n(Cc3ccco3)c2=N)cc1C	697 NFkB inh 40.5 (no result: F508del corr) | 697 NFkB conf inactive
NS(=O)(=O)c1ccc(N=Nc2c(O)ccc3ccccc23)cc1	none
c1ccc(Cn2c(-c3ccco3)nc3nc4ccccc4nc32)cc1	none (no result: F508del corr)
Cc1cc(Cl)c(S(=O)(=O)N2CCSCC2)cc1OCC(=O)NC1CCCCC1	none (no result: F508del corr)
C[C@H](CO)N1C[C@H](C)[C@H](CN(C)C(=O)c2cccc(F)c2)Oc2ncc(-c3cncnc3)cc2C1=O	none (no result: HIF act, 697 NFkB inh, Jurkat NFkB inh)
COc1ccc(-n2c(-c3ccc(Cl)cc3)c[n+]3c2CCc2ccccc2-3)cc1	697 NFkB inh 56 | 697 NFkB conf 92
CC1CCN(c2ccc([N+](=O)[O-])cc2C(=O)O)CC1	none (no result: F508del corr)
O=C(CCCN1C(=O)S/C(=C\c2ccccc2)C1=O)NNC(=O)c1ccccc1O	697 NFkB inh 67 | 697 NFkB conf 50
Cc1ccnc(NC(=O)CNC(=O)c2sc3ccccc3c2Cl)c1	none
COc1ccc(COc2cc(-c3cccc(OC)c3)nc3ccc(NC(C)=O)cc23)cc1	none
CCC(=O)N1CC2(C1)CN(Cc1ccccc1Cl)[C@H](CO)c1[nH]c3cc(OC)ccc3c12	none (no result: HIF act, 697 NFkB inh, Jurkat NFkB inh)
C[C@H](CO)N1C[C@H](C)[C@H](CN(C)C(=O)c2ccncc2)Oc2ncc(C3=CCCC3)cc2C1=O	none (no result: HIF act, 697 NFkB inh, Jurkat NFkB inh)
Cc1ccc(CSCCNC(=O)c2ccc(NS(C)(=O)=O)cc2)cc1	697 NFkB inh 35.9 | 697 NFkB conf inactive
COC(=O)C1=C(C)N(C)C(=O)NC1c1cc(Cl)cc(Cl)c1OC (stereo not drawn)	none (no result: F508del corr, HIF act)
COc1cccc(C2C(C#N)=C(N)OC(C(C)(C)C)=C2C#N)c1 (stereo not drawn)	697 NFkB inh 36 (no result: F508del corr) | 697 NFkB conf inactive
C[C@@H]1CCCCO[C@H](CN(C)C(=O)CCCN(C)C)[C@@H](C)CN([C@H](C)CO)C(=O)c2cc(NS(C)(=O)=O)ccc2O1	none (no result: HIF act, 697 NFkB inh, Jurkat NFkB inh)
COc1cc(CNCCc2ccc(S(N)(=O)=O)cc2)ccc1OCc1ccc(Cl)cc1	none
COc1cc2c(cc1OC)-c1cc(Nc3ccccc3Br)nc(=O)n1CC2	697 NFkB inh 35 | 697 NFkB conf inactive
O=C(CCCN1C(=O)S/C(=C\C=C\c2ccccc2)C1=O)Nc1ccc(C(=O)O)cc1	697 NFkB inh 48 | 697 NFkB conf 53
c1ccc(-c2nnc3sc(-c4ccncc4)nn23)cc1	none (no result: F508del corr)
Cc1ccc(NC(=O)Nn2cnnc2)cc1Cl	none
COc1ccc(Cn2nnnc2C(C(C)C)N(Cc2ccco2)Cc2cccs2)cc1 (stereo not drawn)	none (no result: F508del corr)
CCOc1cc(/C=C2\CN(C)C/C(=C\c3ccc(O)c(OCC)c3)C2=O)ccc1O	none
CSCCC(NC(=O)OC(C)(C)C)C(=O)Oc1ccc2c(=O)c(-c3ccc4c(c3)OCCO4)coc2c1 (stereo not drawn)	none (no result: F508del corr, HIF act) | 697 NFkB conf inactive
CN1C(=O)CSc2ccc(NC(=O)N3CCN(c4ccccc4)CC3)cc21	697 NFkB inh 36 | 697 NFkB conf 31
COc1cc(/C(C)=N\NC(N)=S)cc(OC)c1OC	697 NFkB inh 40.2 | 697 NFkB conf 40.5
O=C(NC(Cc1c[nH]c2ccccc12)C(=O)O)c1cccs1 (stereo not drawn)	none
COc1ccc(CCN(C)c2ccc(S(=O)(=O)N3CCCC3)cc2[N+](=O)[O-])cc1OC	none (no result: F508del corr)
Cc1ccnc(NC(=O)c2ccc([N+](=O)[O-])s2)c1	none
COCC(=O)Nc1ccc2c(c1)[C@H]1C[C@@H](CC(=O)NC3CCCCC3)O[C@H](CO)[C@H]1O2	none (no result: HIF act, 697 NFkB inh, Jurkat NFkB inh)
Cc1ccc(O)c(-c2cc(C(F)(F)F)[nH]n2)c1	697 NFkB inh 40 (no result: F508del corr) | 697 NFkB conf inactive
Cc1cc(C)cc(C(=O)Nc2nc3ccccc3[nH]2)c1	none
CCOC(=O)Cn1c(-c2nonc2NC(=O)c2ccccc2F)nc2ccccc21	none (no result: F508del corr) | 697 NFkB conf inactive
CCN(CC)C(=O)c1ccc(S(=O)(=O)Cc2ccc(C)cc2)c([N+](=O)[O-])c1	697 NFkB inh 40 | 697 NFkB conf 39
O=C(Nc1cccc(S(=O)(=O)Nc2ccc(Cl)cc2)c1)c1ccc(Cl)nc1	697 NFkB inh 57 | 697 NFkB conf 53
Clc1ccc(/C=C/c2nc3ccccc3[nH]2)c(Cl)c1	none (no result: F508del corr) | 697 NFkB conf inactive
CCc1ccc(/C=C2/SC(=S)N(CCC(=O)Nc3cccc(C(=O)O)c3)C2=O)cc1	697 NFkB inh 50 | 697 NFkB conf 59
Cc1oc2c(cc(NS(=O)(=O)c3ccc(F)cc3)c3ccccc32)c1C(=O)O	none
COc1ccc(S(=O)(=O)Nc2cc3c(C(C)=O)c(C)oc3c3ccccc23)cc1	697 NFkB inh 41.2 (no result: F508del corr) | 697 NFkB conf 31.9
C[C@@H]1CN([C@H](C)CO)C(=O)Cc2cc(NC(=O)Cc3ccccc3)ccc2O[C@@H]1CN(C)S(=O)(=O)c1cn(C)cn1	none (no result: HIF act, 697 NFkB inh, Jurkat NFkB inh)
CN(C)CCCCCCNC(=O)[C@@H]1C[C@@H]2C(=O)NCC(=O)N2[C@@H]1c1cccc(OCCO)c1	none (no result: HIF act, 697 NFkB inh, Jurkat NFkB inh)
Cc1ccc(-c2cc(-c3ccccc3Cl)[nH]n2)c(O)c1	none (no result: F508del corr)
COc1ccc2c3c([nH]c2c1)[C@H](CO)N(C(=O)c1cccnc1)CC31CN(C(=O)NC(C)C)C1	none (no result: HIF act, 697 NFkB inh, Jurkat NFkB inh)
O=C(CCCN1C(=O)/C(=C/c2ccccc2Cl)SC1=S)NNC(=O)c1ccccc1	697 NFkB inh 40 | 697 NFkB conf 42
CCOc1ccc(-n2c(-c3ccccc3)c[n+]3c2CCCCC3)cc1	697 NFkB inh 63 | 697 NFkB conf 64
